Inconclusive results are not listed. The source made the active and inactive calls. Calls follow the shape of the dose curve; as a rule, active = well fitted cell-killing curve with a large enough effect; inconclusive = small, poorly fitted or top-dose-only effect, or effect the other way; inactive = no such curve, though single readings can be large or run the other way. Residues, ends and D or L forms follow the SMILES beside them. *: point of attachment. Cbz = O=C(OCc1ccccc1)*
Legend:
[1] = Quantitative High-Throughput drug screen in 47 multiple myeloma cell lines against the NCATS MIPE library collection: MM1R_ATCC cell viability assay (AID 1918981); also: nearly all actives have a fitted effect of over 35% in size
Procedure, shortened: (§1)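 ATP-based CellTiter-Glo luminescence after 48 h drug exposure (37 °C, 5% CO2) of 500 myeloma cells per well. DMSO-only wells set 100% viability, media-only wells 0%; MIPE 4.0 library added by pin tool.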

[2] = Quantitative High-Throughput drug screen in 47 multiple myeloma cell lines against the NCATS MIPE library collection: LP1_DSMZ cell viability assay (AID 1918982); also: nearly all actives have a fitted effect of over 35% in size
Procedure, shortened: as §1

[3] = Quantitative High-Throughput drug screen in 47 multiple myeloma cell lines against the NCATS MIPE library collection: KMS28PE_JCRB cell viability assay (AID 1918983); also: nearly all actives have a fitted effect of over 35% in size
Procedure, shortened: as §1

[4] = Quantitative High-Throughput drug screen in 47 multiple myeloma cell lines against the NCATS MIPE library collection: L363_DSMZ cell viability assay (AID 1918984); also: nearly all actives have a fitted effect of over 40% in size
Procedure, shortened: as §1

[5] = Quantitative High-Throughput drug screen in 47 multiple myeloma cell lines against the NCATS MIPE library collection: KMS34_JCRB cell viability assay (AID 1918985); also: nearly all actives have a fitted effect of over 40% in size
Procedure, shortened: as §1

[6] = Quantitative High-Throughput drug screen in 47 multiple myeloma cell lines against the NCATS MIPE library collection: OCIMY7_PLB cell viability assay (AID 1918987); settings: OCI-MY7 myeloma viability, CellTiter-Glo ATP, 48 h; viability (% of DMSO): at 45.8 µM (top of the series); also: nearly all actives have a fitted effect of over 65% in size
Procedure, shortened: as §1

[7] = Quantitative High-Throughput drug screen in 47 multiple myeloma cell lines against the NCATS MIPE library collection: OCIMY5_PLB cell viability assay (AID 1918988); also: nearly all actives have a fitted effect of over 65% in size
Procedure, shortened: as §1

[8] = Quantitative High-Throughput drug screen in 47 multiple myeloma cell lines against the NCATS MIPE library collection: OPM1_PLB cell viability assay (AID 1918989); also: nearly all actives have a fitted effect of over 40% in size
Procedure, shortened: as §1

[9] = Quantitative High-Throughput drug screen in 47 multiple myeloma cell lines against the NCATS MIPE library collection: SKMM1_PLB cell viability assay (AID 1919863); settings: SKMM1 myeloma viability, CellTiter-Glo ATP, 48 h; viability: active compounds read low; also: nearly all actives have a fitted effect of over 35% in size
Procedure, shortened: as §1

[10] = Quantitative High-Throughput drug screen in 47 multiple myeloma cell lines against the NCATS MIPE library collection: U266_ATCC cell viability assay (AID 1919864); also: nearly all actives have a fitted effect of over 35% in size
Procedure, shortened: as §1

[11] = Quantitative High-Throughput drug screen in 47 multiple myeloma cell lines against the NCATS MIPE library collection: XG6_PLB cell viability assay (AID 1919865); also: nearly all actives have a fitted effect of over 40% in size
Procedure, shortened: as §1

[12] = Quantitative High-Throughput drug screen in 47 multiple myeloma cell lines against the NCATS MIPE library collection: XG1_PLB cell viability assay (AID 1919866); also: nearly all actives have a fitted effect of over 35% in size
Procedure, shortened: as §1

[13] = Quantitative High-Throughput drug screen in 47 multiple myeloma cell lines against the NCATS MIPE library collection: VP6_DJ cell viability assay (AID 1919867); also: nearly all actives have a fitted effect of over 40% in size
Procedure, shortened: as §1

[14] = Quantitative High-Throughput drug screen in 47 multiple myeloma cell lines against the NCATS MIPE library collection: PE2_PLB cell viability assay (AID 1919869); also: nearly all actives have a fitted effect of over 35% in size
Procedure, shortened: as §1

[15] = Quantitative High-Throughput drug screen in 47 multiple myeloma cell lines against the NCATS MIPE library collection: PCM6_Riken cell viability assay (AID 1919870); also: nearly all actives have a fitted effect of over 30% in size
Procedure, shortened: as §1

[16] = Quantitative High-Throughput drug screen in 47 multiple myeloma cell lines against the NCATS MIPE library collection: RPMI8226_ATCC cell viability assay (AID 1919871); also: nearly all actives have a fitted effect of over 30% in size
Procedure, shortened: as §1

[17] = Quantitative High-Throughput drug screen in 47 multiple myeloma cell lines against the NCATS MIPE library collection: KMS11_JCRBsus cell viability assay (AID 1919873); also: nearly all actives have a fitted effect of over 50% in size
Procedure, shortened: as §1

[18] = Quantitative High-Throughput drug screen in 47 multiple myeloma cell lines against the NCATS MIPE library collection: KMS28BM_JCRB cell viability assay (AID 1919874); also: nearly all actives have a fitted effect of over 35% in size
Procedure, shortened: as §1

[19] = Quantitative High-Throughput drug screen in 47 multiple myeloma cell lines against the NCATS MIPE library collection: UTMC2_PLB cell viability assay (AID 1919868); settings: CellTiter-Glo ATP luminescence, 48 h; viability (% of DMSO control): at 45.8 µM (top of the series); also: nearly all actives have a fitted effect of over 55% in size
Procedure, shortened: as §1

[20] = Quantitative High-Throughput drug screen in 47 multiple myeloma cell lines against the NCATS MIPE library collection: OPM2_DSMZ cell viability assay (AID 1919872); also: nearly all actives have a fitted effect of over 30% in size
Procedure, shortened: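 Luminescent ATP measurement with CellTiter-Glo gives viability, scaled between DMSO-only wells (100%) and media-only wells (0%). Cells, 500 per well, faced library compounds for 48 hours at 37C.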

Measured: Potency
Potency is read from the fitted curve at half-maximal effect.

C=CC(=O)Nc1ccc2ncnc(Nc3ccc(OCc4cccc(F)c4)c(Cl)c3)c2c1
active: [1] 8330 nM | [2] 5900 nM | [3] 2640 nM | [4] 29.6 nM | [5] 332 nM | [6] 105 nM | [7] 52.6 nM | [8] 209 nM | [9] 6620 nM | [10] 14800 nM | [11] 14.8 nM | [12] 66.2 nM | [13] 264 nM | [14] 590 nM | [15] 1660 nM | [16] 9350 nM | [17] 187 nM | [18] 132 nM

CC(C)C[C@@H](C=O)NC(=O)[C@H](CC(C)C)NC(=O)[C@H](CC(C)C)NC(=O)OCc1ccccc1 (Cbz-Leu-Leu-Leu-aldehyde)
active: [1] 332 nM | [2] 662 nM | [3] 209 nM | [4] 118 nM | [5] 235 nM | [6] 296 nM | [7] 372 nM | [8] 296 nM | [9] 1180 nM | [11] 105 nM | [12] 148 nM | [13] 132 nM | [19] 1180 nM | [14] 209 nM | [15] 332 nM | [16] 833 nM | [17] 264 nM | [18] 235 nM

c1ccc(CNc2nc(NCc3ccccc3)c3ccccc3n2)cc1
active: [1] 26400 nM | [2] 23500 nM | [3] 23500 nM | [4] 5260 nM | [5] 20900 nM | [6] 4690 nM | [7] 20900 nM | [8] 7430 nM | [9] 29600 nM | [10] 14800 nM | [11] 8330 nM | [12] 7430 nM | [13] 8330 nM | [19] 10500 nM | [14] 11800 nM | [15] 8330 nM | [17] 11800 nM | [18] 11800 nM

C[C@@]12C(=O)OC(=O)[C@@]1(C)C1CCC2O1
active: [1] 2350 nM | [2] 3720 nM | [3] 2350 nM | [4] 3720 nM | [5] 833 nM | [6] 743 nM | [7] 2960 nM | [8] 372 nM | [9] 7430 nM | [10] 1660 nM | [11] 4180 nM | [13] 2350 nM | [19] 46.9 nM | [14] 2640 nM | [15] 2350 nM | [16] 2960 nM | [17] 743 nM | [18] 1050 nM

Cc1ncc(-c2ccnc(Nc3ccc(S(C)(=O)=O)cc3)n2)n1C(C)C
active: [1] 2350 nM | [2] 3320 nM | [3] 5260 nM | [4] 1660 nM | [5] 1870 nM | [6] 833 nM | [7] 3320 nM | [8] 2350 nM | [9] 5260 nM | [10] 3320 nM | [11] 1870 nM | [12] 1480 nM | [13] 1870 nM | [19] 3320 nM | [14] 2350 nM | [15] 743 nM | [17] 2090 nM | [18] 4690 nM

CCC(C(=O)O)C1CCC(C)C(C(C)C(O)C(C)C(=O)C(CC)C2OC3(C=CC(O)[C@@]4(CC[C@](C)(C5CC[C@@](O)(CC)C(C)O5)O4)O3)C(C)CC2C)O1 (stereo not given in full)
active: [1] 3720 nM | [2] 4690 nM | [3] 16600 nM | [4] 833 nM | [5] 6620 nM | [6] 2960 nM | [7] 372 nM | [8] 1320 nM | [9] 2640 nM | [11] 3320 nM | [12] 5900 nM | [13] 2090 nM | [19] 1320 nM | [14] 2640 nM | [15] 4690 nM | [16] 2350 nM | [20] 1870 nM | [17] 3720 nM

CC(C)C[C@H](NC(=O)[C@@H](NC(=O)c1cccc(-c2ccccc2)n1)[C@@H](C)O)B(O)O
active: [1] 13.2 nM | [2] 29.6 nM | [3] 23.5 nM | [4] 26.4 nM | [5] 20.9 nM | [6] 14.8 nM | [7] 13.2 nM | [8] 13.2 nM | [9] 74.3 nM | [11] 13.2 nM | [12] 18.7 nM | [13] 9.3 nM | [19] 166 nM | [14] 11.8 nM | [15] 23.5 nM | [16] 52.6 nM | [17] 13.2 nM | [18] 14.8 nM

COc1cc(C)c(Sc2cnc(NC(=O)c3ccc(CNC(C)C(C)(C)C)cc3)s2)cc1C(=O)N1CCN(C(C)=O)CC1 (stereo not given)
active: [1] 5900 nM | [2] 16600 nM | [3] 9350 nM | [4] 2960 nM | [5] 14800 nM | [6] 3320 nM | [7] 16600 nM | [8] 16600 nM | [9] 20900 nM | [10] 14800 nM | [11] 14800 nM | [12] 16600 nM | [13] 8330 nM | [19] 3320 nM | [14] 14800 nM | [15] 18700 nM | [16] 16600 nM | [20] 20900 nM | [17] 5900 nM

— PubChem BioAssay (NCATS)
